Holding throughout (assay): MAPPIT interaction score (arbitrary units); higher = stronger binary interaction signal, active = hit call of the paper
One experiment deals with 14-3-3epsilon. Conditions: MAPPIT configuration: N-N; pair source set: Lit-BM-16. The protocol: (§1)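 MAPPIT in HEK293T cells: Drosophila bait and prey ORFs (from the FlyBi ORF collection) were co-transfected in quadruplicate, with two wells stimulated by erythropoietin. Interaction-dependent JAK-STAT activation was read out with a STAT-responsive firefly luciferase reporter. Positive calls use the 99th percentile of random reference set (RRS) scores within each batch […]. Batches Dvs01 and Dvs02 used the N-N configuration and Dvs04 the N-C configuration. Pairs come from FlyBi screens, CuraGen, DPiM, Finley Y2H, Lit-BM-16, Lit-BS-16 and RRS.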

Another experiment has as its target CG5174. The note with it: MAPPIT configuration: N-N; pair source set: Curagen_low_conf. How it is done:
as §1

The next experiment addresses LamC. Conditions: MAPPIT configuration: N-N; pair source set: DPIM. How it is done: as §1
In another experiment the target is mon2. The note with it: MAPPIT configuration: N-N; pair source set: Curagen_low_conf. The protocol: as §1
For the next experiment, the target named is par-1. The note with it: pair source set: Lit-BM-16. The protocol:
as §1

The target of a further experiment is sol. Conditions: MAPPIT configuration: N-N; pair source set: Curagen_low_conf. How it is done: as §1
The next experiment has as its target tral. Conditions: MAPPIT configuration: N-N; pair source set: Lit-BS-16. How it is done: as §1
Another experiment has as its target ACOX1. The note with it: MAPPIT configuration: N-N; pair source set: Curagen_low_conf. How it is done: as §1
The target in a further experiment is mbo. Conditions: pair source set: Lit-BM-16. How it is done:
as §1

A further experiment concerns the target AP-1mu. Conditions: MAPPIT configuration: N-C; pair source set: screen_4. How it is done: as §1
The target of a further experiment is CG17377. Conditions: MAPPIT configuration: N-C; pair source set: screen_4. How it is done:
as §1

The next experiment has as its target Mst87F. The note with it: MAPPIT configuration: N-N; pair source set: screen_2. How it is done:
as §1

Another experiment concerns the target lawc. The note with it: MAPPIT configuration: N-C; pair source set: screen_3. How it is done: as §1
The target in a further experiment is 14-3-3zeta. The note with it: pair source set: Lit-BM-16. The protocol: as §1
For a further experiment, the target named is yki. Conditions: MAPPIT configuration: N-N; pair source set: Lit-BM-16. The protocol:
as §1

For five molecules, MAPPIT interaction score results are on record in the supplement of paper PMC10105736.

A number with no mark means an inactive call.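 Rule for the calls: active = MAPPIT score above the 99th percentile of random reference set scores in the same batch; inactive = at or below it.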
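Note: HEK293T cells with Epo stimulation, STAT-responsive firefly luciferase reporter, fold induction versus unstimulated cells divided by the larger fold induction of two negative controls lacking either bait or prey.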

B1: 14-3-3zeta (protein)
chain: MSTVDKEELVQKAKLAEQSERYDDMAQAMKSVTETGVELSNEERNLLSVAYKNVVGARRSSWRVISSIEQKTEASARKQQLAREYRERVEKELREICYEVLGLLDKYLIPKASNPESKVFYLKMKGDYYRYLAEVATGDARNTVVDDSQTAYQDAFDISKGKMQPTHPIRLGLALNFSVFYYEILNSPDKACQLAKQAFDDAIAELDTLNEDSYKDSTLIMQLLRDNLTLWTSDTQGDEAEPQEGGDN
For B1, the MAPPIT interaction score is 3.94 (active) in the experiment with 14-3-3epsilon; 0.738 with CG5174; 0.222 in the experiment with LamC; 0.305 with mon2; -0.258 with par-1 (MAPPIT configuration: N-C); -0.148 in the experiment with par-1 (MAPPIT configuration: N-N). The values for the MAPPIT interaction score with sol and with tral were 1.59 and 0.0264, respectively.

B2: emb (protein)
chain: MATMLTSDEAGKLLDFSQKLDINLLDKIVEVVYTAQGEQLRLAQSILTTLKEHPEAWTRVDSILEYSQNQRTKFYALQILEEVIKTRWKVLPRNQCEGIKKYVVSLIIKTSSDPIVMEQNKVYLNKLNMILVHILKREWPRNWETFISDIVGASKTNESLCMNNMVILKNLSEEVFDFSQGQITQTKAKHLKDTMCSEFSQIFTLCSFVLENSMNAALIHVTLETLLRFLNWIPLGYIFETQQIETLIFKFLSVPMFRNVTLKCLSEIAGLTAANYDENFATLFKDTMVQLEQIVGQNMNMNHVFKHGSDTEQELVLNLAMFLCTFLKEHGKLVEDAKYVDYLNQALMYLVMISEVEDVEVFKICLEYWNSLVEDLYNSEFFHPTLESTKRQQVYPRRRFYAPILSKVRFIMISRMAKPEEVLVVENENGEVVREFMKDTNSINLYKNMRETLVFLTHLDSVDTDRIMTLKLLNQVNGSEFSWKNLNTLCWAIGSISGAFCEEDEKRFLVTVIKDLLGLCEQKKGKDNKAIIASNIMYVVGQYPRFLRAHWKFLKTVVNKLFEFMHETHDGVQDMACDTFIKIAIKCRRYFVTIQPNEACTFIDEILTTMSSIICDLQPQQVHTFYEAVGYMISAQVDQVQQDVLIERYMQLPNQVWDDIISRASKNVDFLKNMTAVKQLGSILKTNVAACKALGHAYVIQLGRIYLDMLNVYKITSENIIQAIEVNGVNVNNQPLIKTMHVVKKETLNLISEWVSRSNDNQLVMDNFIPPLLDAILLDYQRCKVPSAREPKVLSAMAIIVHKLRQHITNEVPKIFDAVFECTLDMINKNFEDFPQHRLSFYELLQAVNAHCFKAFLNIPPAQFKLVFDSVVWAFKHTMRNVADMGLNILFKMLQNLDQHPGAAQSFYQTYFTDILMQIFSVVTDTSHTAGLPNHAIILAYMFSLVENRKITVNLGPIPDNMIFIQEYVASLLKSAFTHLSDNQVKVFVTGLFNLDENVQAFKEHLRDFLIQIREATGEDDSDLYLEEREAALAEEQSNKHQMQRNIPGMLNPHELPEDMQDE
B2: the MAPPIT interaction score is 1.6 with ACOX1, 1.34 in the experiment with mbo (MAPPIT configuration: N-C) and 1.54 with mbo (MAPPIT configuration: N-N).

B3: spin (protein)
chain: MSLKHQKQSYQPLPTAAAMDNPAMIQSSGSSGSSSSEEGGSREDVANLSPLGLPTTYSSQQLMPSDTDSMEEERHRLRPHHHHHHPLGEHHHIPGIPPSAVVPSRLSSVGRSQWFTVTVLCFVNLINYMDRFTIAGVLTDVRNDFDIGNDSAGLLQTVFVISYMVCAPIFGYLGDRYSRPWIMAVGVGLWSTTTLLGSFMKQFGWFIAFRALVGIGEASYSTIAPTIISDLFVHDMRSKMLALFYFAIPVGSGLGYIVGSKTAHLANDWRWALRVTPILGIVAVFLILLIKDPVRGHSEGSHNLEATTYKQDIKALVRNRSFMLSTAGFTCVAFVAGALAWWGPSFIYLGMKMQPGNENIVQDDVAFNFGVITMLAGLLGVPLGSFLSQYLVKRYPTADPVICAFGLLVSAPLLTGACLLVNSNSVGTYALIFFGQLALNLNWAIVADILLYVVVPTRRSTAEAFQILISHALGDAGSPYLVGAISEAIMKHLHKNPSDSGLTTELRSMSQVAGSAISNATQVIAEATTSLMETARSSASQEYSDVEQFEGLQYALFSTSFVEVLGGIFFIFTACFIIKDKYNATRGLQDATAQQQQRDERGQIA
With B3, the MAPPIT interaction score was 2.01 with AP-1mu, 1.62 with CG17377, 2.13 in the experiment with Mst87F and 1.7 with lawc.

B4: 14-3-3epsilon (protein)
chain: MTERENNVYKAKLAEQAERYDEMVEAMKKVASMDVELTVEERNLLSVAYKNVIGARRASWRIITSIEQKEENKGAEEKLEMIKTYRGQVEKELRDICSDILNVLEKHLIPCATSGESKVFYYKMKGDYHRYLAEFATGSDRKDAAENSLIAYKAASDIAMNDLPPTHPIRLGLALNFSVFYYEILNSPDRACRLAKAAFDDAIAELDTLSEESYKDSTLIMQLLRDNLTLWTSDMQAEEVDPNAGDGEPKEQIQDVEDQDVS
Take B4: the MAPPIT interaction score with 14-3-3zeta (MAPPIT configuration: N-C) is 1.51; with 14-3-3zeta (MAPPIT configuration: N-N), 4.99 (active); in the experiment with par-1 (MAPPIT configuration: N-C) it was -0.702; with par-1 (MAPPIT configuration: N-N), -0.144; with yki, 0.198.

B5: Cp38 (protein)
chain: MTRSTYIWALAACLIACASANYGSSQGYGPESGSGASDGGADAASAAAAAAGGAGGAGGEYGGANAGAGALESGADAAGVAQAGQSSYGSDQNIPYKPVNTKGNTLTSSITYPQNKGEILIHRPAPIIVKRPPTKVLVNHPPLVVKPAPVVLHKPPAIVLRKVYVKHHPRRVKVEPVFVNVVKPPAEKYFVNENKQGYGQGSQSHGHGHGHGGHGHGHSGHGHGGHGAGPHGPGPHDGGRALPAYASGADSAAASAGYQLLQSGNQGLSALANIAGEREGPYGPAPSHQHYSAGPAGHGGYAAPAY
As to B5, in the experiment with AP-1mu, the MAPPIT interaction score is 0.503.
